Bioassay records (PubChem)
tim23-1 inh: inhibits growth of tim23-1 mutant yeast; 330,000 tested, 1.3% active; inhibition, % at 20 µM; S. cerevisiae tim23-1 growth, BacTiter-Glo luminescence, 24 h;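 active = growth inhibition of the mutant yeast at or above 50%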;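 note: temperature-sensitive mutant grown at 25 °C; plate controls were DMSO-treated mutant yeast for no effect and medium wells lacking yeast for full effect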
PfHsp90 set2: inhibits growth of yeast expressing Plasmodium falciparum Hsp90; S. cerevisiae expressing PfHsp90, BacTiter-Glo ATP, 48 h; yeast lacking PDR1 and PDR3 efflux regulators; inhibition, % at 9.4 µM; 310,000 tested, 0.32% active;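 active = every replicate shows inhibition above about 80%, whatever the replicate mean, limit read from the data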;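 note: 0% = DMSO neutral controls and 100% = 20 µM radicicol positive controls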
tim10-1 inh: growth inhibitors of tim10-1 mutant yeast | S. cerevisiae tim10-1 ts strain growth, BacTiter-Glo, 24 h | inhibition, % at 20 µM | 330,000 tested, 2.2% active;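 active = inhibition of at least 40%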;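 note: mutant grown at 25 °C; 0% = DMSO wells with yeast and 100% = wells holding no yeast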
TIM10 inh: TIM10 yeast growth inhibition. S. cerevisiae TIM10 strain growth, BacTiter-Glo luminescence, 24 h. inhibition, % at 10 µM. 330,000 tested, 1.4% active. AID 463195;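 active = inhibition of 40% or more at the single tested concentration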;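 note: wild-type TIM10 isogenic control strain grown at permissive 25 °C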
NALP3 yeast inh: blocks the NALP3 inflammasome reconstituted in yeast; Yeast reconstituted NLRP3/ASC/caspase-1, beta-gal luminescence, 24 h; inhibition, % at 10 µM; 330,000 tested, 0.39% active;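 active = inhibition of 50% or more; inactive = inhibition below 50%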;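 note: plate controls were induced DMSO wells for no effect and uninduced yeast grown without galactose for full effect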
SKKanGAS inh: inhibitors of SKKanGAS S. pyogenes growth in kanamycin (SK-promoter or general growth effect); 300,000 tested, 1.3% active; inhibition, % at 7.5 µM; AID 1662; BacTiter-Glo, 6 h;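 active = mean replicate score, as percent of positive control median, at least 50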;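 note: strain carries kanamycin resistance gene driven by streptokinase promoter and grows in 40 µg/ml kanamycin; loss of luminescence reflects streptokinase promoter inhibition or plain growth inhibition; 0% = median of DMSO wells and 100% = positive control at its reference dose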
tim10-1 conf: tim10-1 yeast growth inhibition, confirmed; 7,400 tested, 56% active; inhibition, % at 20 µM; shares compounds with tim10-1 inh; S. cerevisiae tim10-1 ts strain growth, BacTiter-Glo, 24 h; AID 463213;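 active = inhibition of yeast growth at or above a set limit in either of two repeat tests at 20 µM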;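 note: tim10-1 mutant grown at permissive 25 °C to find synthetic lethal compounds; 0% = DMSO yeast wells and 100% = medium wells without yeast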
An asterisk follows results filed as active; / = no result shown. A selection: hits, their analogues and other compounds. The true share with any hit is near 4.6%.

SMILES	tim23-1 inh	PfHsp90 set2	tim10-1 inh	TIM10 inh	NALP3 yeast inh	SKKanGAS inh	tim10-1 conf
CCc1cccc(C)c1NC(=O)CO/N=C(\N)CC(=O)NC1CCCCC1	21	-34	-15	0	18	7	/
CC(=O)c1cc(NC(=O)c2ccc(Cl)cc2)c(=O)oc1/C=C/N(C)C	14	22	46*	28	25	0	28
CCOC(=O)N(Cc1ccccc1)Cc1ccc(C(=O)N[C@@H](Cc2ccccc2)C(=O)O)cc1	6	-4	7	19	-2	7	/
CC(OC(=O)CCN=C1NS(=O)(=O)c2ccccc21)C(=O)Nc1ccc(F)cc1 (configuration not stated)	-14	/	-18	-1	-6	-8	/
COCCn1c(=S)[nH]c2cc(C(=O)N3CC(C)CC(C)C3)ccc2c1=O (configuration not stated)	-8	-28	41*	-33	4	4	-62
CCOC(=O)c1ccc(NC(=O)c2c(NC(=O)CCC(=O)O)sc3c2CCCCC3)cc1	26	3	40*	28	3	8	31*
C/C(=N\NC(=S)NCCc1ccccc1)c1ccc(O)cc1O	33	0	43*	30	17	-8	3
CC(=O)N1CCCC(N2CCN(c3cccc(C(F)(F)F)c3)CC2)C1 (configuration not stated)	1	2	-23	-4	9	2	/
Cc1ccc(OCCN2CCN(c3ncnc4sc(C)c(C)c34)CC2)cc1	36	8	47*	33	13	5	31
S=c1nc[nH]c2c1sc1nc(N3CCOCC3)c3c(c12)CCCC3	36	-59	43*	23	2	13	19
O=C(COC(=O)c1ccc(Cl)nc1)Nc1ccccc1OC(F)F	3	3	13	3	2	-5	/
COc1ccc(N2CCC(CNC(=S)Nc3cccc(OC)c3)C2)cc1 (configuration not stated)	39	/	-17	18	4	0	/
COc1ccc2cc(C)c3nnc(SCc4cccnc4)n3c2c1	29	-8	41*	28	20	-2	34*
OCC1(Cc2cccc(Cl)c2)CCCN(Cc2ccc3cc(F)ccc3n2)C1 (configuration not stated)	33	-6	48*	23	1	32	21
O=C1/C(=C/c2ccc(F)cc2)CCC1C1CCCC1 (configuration not stated)	23	18	23	17	12	1	/
CCn1c(=O)n(CC)c2cc(N3CCCC3)c(NC(=O)c3ccc(C)cc3)cc21	32	28	42*	-9	15	-8	-15
CCC(=O)Nc1ccc(/C=C(\C(C)=O)C(=O)c2ccccc2)cc1	35	1	38	35	-10	3	/
C=C1CCC[C@]2(C)C[C@H]3OC(=O)C(CN4CCCCC4CO)[C@H]3CC12 (some centres not stated)	46	-21	48*	26	-81	1	37*
COC(CN(C(=O)CCl)C(C(=O)NC1CCCCC1)c1ccc(Cl)cc1)OC (configuration not stated)	38	22	43*	34	4	-4	30
C/C(=N\NC(=S)NCc1ccccc1)c1ccc(C(C)(C)C)cc1	38	4	42*	28	21	18	24
O=C1c2[nH]nc(-c3ccccc3O)c2C(c2ccc(F)cc2)N1Cc1ccco1 (configuration not stated)	32	-35	36	-3	8	18	/
COc1ccccc1OCCNC(=O)Nc1ccc(Br)cc1	27	-26	40*	-7	15	-1	31*
CC(CCc1ccccc1)NC(=O)COC(=O)c1ccc(S(C)(=O)=O)c([N+](=O)[O-])c1 (configuration not stated)	18	-24	46*	4	6	1	14
CCOc1ccc(N2C(=O)CC(N3CCN(c4ccc(Cl)cc4)CC3)C2=O)cc1 (configuration not stated)	16	19	45*	2	17	2	24
CSc1ncccc1C(=O)Nc1ccc(F)c(F)c1F	-12	-13	-18	-5	6	1	/
SMILES	tim23-1 inh	PfHsp90 set2	tim10-1 inh	TIM10 inh	NALP3 yeast inh	SKKanGAS inh	tim10-1 conf
COc1ccccc1N1CCN(S(=O)(=O)c2ccc3nc(-c4ccccc4)[nH]c3c2)CC1	37	-17	42*	31	20	22	27
COc1ccc(CNc2cccc3[nH]c(C(F)(F)F)nc23)cc1	40	1	43*	29	21	23	25
CC(=O)NC(c1cc(Cl)c2cccnc2c1O)C1CC1 (configuration not stated)	40	-10	33	4	30	/	/
Cc1cccc(C(=O)Nc2cccc(C(=O)N/N=C/c3ccncc3)c2)c1	10	3	12	5	14	-3	/
Cc1nonc1NC(=O)CSc1nnnn1-c1ccccc1	12	-8	7	5	18	-2	/
O=C(c1cc(COc2ccc(F)cc2Cl)on1)N1CCN(c2cnccn2)CC1	47	-11	50*	34	27	47	47*
COc1cc(/C=C2\SC(=S)NC2=O)ccc1OS(=O)(=O)c1ccccc1	23	/	43*	26	-18	23	33*
COc1ccc(CN2CCNC(=O)C2CC(=O)N2CCCO2)c(OC)c1 (configuration not stated)	7	-1	6	7	4	7	/
O=C(CSCC(=O)N1CCCCC1)Nc1nc(-c2ccc(Cl)s2)cs1	43	108*	41*	22	5	-8	36*
COc1ccccc1-c1sc2cc3c(cc2c1C#CC1(O)CCCCC1)OCO3	33	6	20	9	8	/	/
O=C(Nc1nnc(C2=COCCO2)o1)c1ccc(S(=O)(=O)N2CCCC2)cc1	2	-4	-2	3	9	2	/
O=C(NCc1ccccn1)NC12CC3CC(CC(C3)C1)C2	14	/	19	6	-9	3	/
O=C(/C=C/c1ccc(OC2CSC2)cc1)c1ccccc1	26	-50	44*	23	40	8	33*
O=C(Nc1ccc2cn[nH]c2c1)c1c(Cl)cccc1Cl	7	14	17	17	0	10	/
CCc1ccc(/C=C2\Oc3cc(OS(C)(=O)=O)ccc3C2=O)cc1	25	11	40*	11	31	13	26
